# Source: PubChem BioAssay (Tox21)
# Records with an inconclusive call do not appear. Activity calls are given as the source filed them. The call rests on the fitted dose curve; in most records, active means well fitted cell-killing curve with a large enough effect in the repeat runs; inconclusive means weak or mixed curves, or effect the other way; inactive means flat fitted curve, though single readings scatter.
# Assay: qHTS assay to identify small molecule antagonists of the estrogen receptor alpha (ER-alpha) signaling pathway using the BG1 cell line in the presence of 0.1 nM 17-beta-estradiol - cell viability counter screen (AID 1259241); further: nearly all actives have a fitted effect of over 40% in size
# Details: VM7Luc4E2 (BG1) viability, CellTiter-Fluor protease, 22 h, 0.1 nM estradiol agonist added; series mostly up to 92.4 µM; activity change, negative = cytotoxicity: at the top concentration
# Description: National Center for Advancing Translational Sciences [NCATS]
# NIH Chemical Genomics Center [NCGC]
# U.S. Environmental Protection Agency [EPA]
# National Institutes of Environmental Health Sciences [NIEHS]
# National Toxicology Program [NTP]
# U.S. Food and Drug Administration [FDA]
# Estrogen receptor (ER), a member of the nuclear hormone receptor plays an important role in development, metabolic homeostasis and reproduction. Two subtypes of ER, ER-alpha and ER-beta, have similar expression patterns with some uniqueness in both types. Endocrine disrupting chemicals (EDCs) and their interactions with steroid hormone receptors like ER causes disruption of normal endocrine function. Therefore, it is important to understand the effect of environmental chemicals in ER signaling pathway. For identifying ER antagonists, VM7Luc4E2 cell line was used to screen against Tox21 compound libraries.
# VM7Luc4E2 cell line (provided by Denison MS, University of California) endogenously express full-length ER-alpha and is stably transfected with a plasmid containing four estrogen responsive elements (ERE) upstream of a luciferase reporter gene. The current screening for identification of ER-alpha inhibitors against Tox21 compound libraries used lower concentration (0.1 nM) of 17beta-Estradiol as a stimulator. The cytotoxicity of the Tox21 compound libraries against VM7Luc4E2 cell line was tested by measuring live-cell protease activity using CellTiter-Fluor assay in the same wells.
# Tox21 Assay Protocol Summary:
# VM7Luc4E2 cells were cultured in phenol red free assay medium containing 10% charcoal stripped FBS for 5 days prior to the assay. The cells were dispensed at 4,000 cells/well in 4 uL of assay medium into white wall/solid-bottom 1536-well plates (Corning Life Sciences, Corning, NY) using a Multidrop Combi (ThermoFisher Scientific, Waltham, MA) dispenser. After the assay plates were incubated at 37C and 5% CO2 for 24 hr, 23 nL of compounds dissolved in DMSO, positive controls or DMSO only was transferred to the assay plates by a Pintool station (Kalypsys, San Diego, CA). The transfer of compounds was followed by the addition of 1 uL of 0.1 nM (final concentration) agonist (17beta-Estradiol)/assay medium using a Flying Reagent Dispenser (FRD, Aurora Discovery, San Diego, CA). The plates were incubated at 37C and 5% CO2 for 22 hr. For cytotoxicity assay, 1 uL of CellTiter-Fluor reagent (Promega Corporation, Madison, WI) was added to each well using the FRD and after 30 min incubation at 37C and 5% CO2, The fluorescence intensity was measured using ViewLux plate reader (PerkinElmer, Shelton, CT).
# On the % scale 0 is the no-effect control and ±100 the full control effect.
SMILES,"activity change, negative = cytotoxicity",Potency
C=CCOC(=O)C(C)(C)OC(=O)c1cc(-n2c(=O)cc(C(F)(F)F)n(C)c2=O)ccc1Cl,-13.7% (inactive),–
COc1cc(CC#N)cc(OC)c1OC,6.6% [at 42.5 µM] (inactive),–
C=CCOCC1CO1 (stereo not given),5.91% (inactive),–
O=C(NC(=O)c1cc(F)c(F)cc1Cl)Nc1cc(F)ccc1N1CCC(C(=O)O)CC1,-2.39% [at 42.5 µM] (inactive),–
FC(F)OC(F)(F)C(F)Cl (stereo not given),4.26% (inactive),–
CC(C)(C)NCC(O)c1ccccc1Cl (stereo not given),0.528% [at 42.5 µM] (inactive),–
NP(N)(=O)NC(=O)c1ccc(F)cc1,2.38% [at 42.5 µM] (inactive),–
C=CCc1ccccc1O,2.05% (inactive),–
CCOP(=O)(SC(C)CC)N1CCSC1=O (stereo not given),2.28% (inactive),–
CCC1(CC)C(=O)NC(=O)NC1=O,7.75% [at 42.5 µM] (inactive),–
Cc1ccccc1,-4.04% (inactive),–
COC(=O)C1(O)c2ccccc2-c2ccccc21,10.6% (inactive),–
O=[N+]([O-])/C=C/c1ccccc1,–,inactive
C[N+](C)(C)CC1CO1 (stereo not given),-2.88% (inactive),–
NC(=O)CF,-0.0079% (inactive),–
CCCC[P+](CC)(CCCC)CCCC (tested in a mixture with another compound),-0.535% (inactive),–
CCNC(=O)NC(=O)/C(C#N)=N/OC,3.74% (inactive),–
O=S(=O)(Cl)Cl,5.85% (inactive),–
Nc1cccc2ccccc12,–,inactive
CC(Oc1cc(Cl)c(Cl)cc1Cl)C(=O)O (stereo not given),12% (inactive),–

SMILES,"activity change, negative = cytotoxicity",Potency
COc1ccc2c(c1OC)C(=O)O[C@H]2[C@@H]1c2cc3c(cc2CCN1C)OCO3,-27.8% [at 42.5 µM] (inactive),–
CC(C)CCCCCCCOC(=O)c1ccccc1C(=O)OCCCCCCCC(C)C,-6.2% (inactive),–
CC1(C)CC(=O)CC(C)(C)N1[O],2.32% (inactive),–
COCc1cnc(C2=NC(C)(C(C)C)C(=O)N2)c(C(=O)O)c1 (stereo not given),-0.112% (inactive),–
OCCCl,-2.52% (inactive),–
C=CC(=O)NC(C)(C)CC(C)=O,-1.78% (inactive),–
CCOC(=O)c1cn2nc(OP(=S)(OCC)OCC)cc2nc1C,-2.74% (inactive),–
Cc1cnc(C2=NC(C)(C(C)C)C(=O)N2)c(C(=O)O)c1 (stereo not given),10.5% (inactive),–
CCCCCBr,-3.35% (inactive),–
CCCCCCCCP(=O)(O)O,2.11% (inactive),–
CC(C)OC(=O)Cc1ccccc1,7% (inactive),–
O=C(O)c1ccc(=O)[nH]c1,-0.217% [at 42.5 µM] (inactive),–
C=CC(=O)OCC,4.21% (inactive),–
O=C(O)C(O)C(O)C(=O)O (stereo not given),5.76% (inactive),–
CN1CC[C@]23c4c5ccc(O)c4O[C@H]2[C@@H](O)C=C[C@H]3[C@H]1C5,-0.287% (inactive),–
O=CC=O,-1.76% (inactive),–
C[C@]12C=CC3=C4CCC(=O)C=C4CC[C@H]3[C@@H]1CC[C@@H]2O,–,inactive
CCC[N+](CCC)(CCC)CCC,0.876% (inactive),–
C#CC(O)(C=CCl)CC (stereo not given),2.78% [at 42.5 µM] (inactive),–
C[N+]1(CCC(C(N)=O)(c2ccccc2)c2ccccc2)CCCCC1,0.405% [at 42.5 µM] (inactive),–
